Results: PubChem BioAssay (NCI)
About 79,000 compounds went through this panel and 15% of them were active in at least one assay; those are over-represented in the sample as a whole. Active and inactive are the calls of the source. Cut-off read from the data, not from the text of the source: active = growth inhibition above about 70%; inactive = the rest.

Tests used:
[1] = NCI Yeast Anticancer Drug Screen. Data for the rad52 strain (AID 147);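 note: 0% = growth of vehicle-treated control cultures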; details: S. cerevisiae rad52 mutant growth inhibition, stronger effect = higher value
Procedure, shortened: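 Compounds are applied to a genetically defined yeast strain lacking normal DNA damage repair, and inhibition of growth is expressed relative to cultures given vehicle only.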

[2] = NCI Yeast Anticancer Drug Screen. Data for the wt1 strain (AID 149);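 note: 0% = growth of vehicle-treated wt1 cultures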; details: S. cerevisiae wt1 strain (SPY 50644) growth inhibition, stronger effect = higher value
Procedure, shortened: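 wt1 yeast, compound-treated; % growth inhibition vs vehicle control.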

[3] = NCI Yeast Anticancer Drug Screen. Data for the rad50EPP+ strain (AID 151);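 note: 0% = growth of vehicle-treated control cultures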; details: S. cerevisiae rad50 mutant strain, stronger effect = higher value
Procedure, shortened: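 Compounds were applied to the rad50EPP+ yeast strain, which bears a defined DNA repair alteration, and growth inhibition was determined relative to vehicle-treated cultures.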

[4] = NCI Yeast Anticancer Drug Screen. Data for the mgt1 strain (AID 153); details: S. cerevisiae mgt1 mutant growth inhibition, stronger effect = higher value
Procedure, shortened: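 Strain: mgt1 yeast, one of a set carrying defined DNA damage repair or cell cycle control alterations. Compound-treated growth compared with vehicle.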

[5] = NCI Yeast Anticancer Drug Screen. Data for the rad50 strain (AID 155);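 note: 0% = growth of vehicle-only cultures of the same strain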; details: S. cerevisiae rad50 strain growth inhibition, stronger effect = higher value
Procedure, shortened: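 Genetically altered yeast (DNA repair pathway); compound treatment; growth inhibition vs vehicle ctrl.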

[6] = NCI Yeast Anticancer Drug Screen. Data for the mec2-1 strain (AID 157); details: S. cerevisiae mec2-1 strain, stronger effect = higher value
Procedure, shortened: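 Strain: mec2-1 (DNA repair/cell cycle alteration). Compound exposure, then growth measured; inhibition expressed relative to vehicle.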

[7] = NCI Yeast Anticancer Drug Screen. Data for the rad14 strain (AID 159);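 note: 0% = growth of vehicle-treated control cultures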; details: S. cerevisiae rad14 strain growth inhibition, stronger effect = higher value
Procedure, shortened: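 Test compounds were applied to a repair-deficient yeast strain. Its growth was then compared with that of cultures given vehicle alone, and inhibition was expressed relative to those controls.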

[8] = NCI Yeast Anticancer Drug Screen. Data for the sgs1 mgt1 strain (AID 161);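 note: 0% = growth of cultures given vehicle only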; details: S. cerevisiae sgs1 mgt1 strain, stronger effect = higher value
Procedure, shortened: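 Read-out: growth inhibition vs vehicle controls. Cells: mutant yeast strain deficient in DNA damage repair.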

[9] = NCI Yeast Anticancer Drug Screen. Data for the CLN2oe strain (AID 163);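 note: 0% = growth of vehicle-only control cultures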; details: S. cerevisiae CLN2oe strain, stronger effect = higher value
Procedure, shortened: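 Growth of a genetically modified yeast strain is measured after compound exposure and compared with cultures given vehicle alone.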

[10] = NCI Yeast Anticancer Drug Screen. Data for the cln2 rad14 strain (AID 165);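 note: 0% = growth equal to vehicle treated cultures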; details: S. cerevisiae cln2 rad14 strain, stronger effect = higher value
Procedure, shortened: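 Compounds are applied to the cln2 rad14 yeast strain, and growth is then compared with that of vehicle-treated cultures to give inhibition.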

[11] = NCI Yeast Anticancer Drug Screen. Data for the bub3 strain (AID 167); details: S. cerevisiae bub3 mutant strain, stronger effect = higher value
Procedure, shortened: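 Yeast carrying a defined mutation is treated with each compound, and growth is compared with that of vehicle-exposed cells to give inhibition.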

[12] = NCI Yeast Anticancer Drug Screen. Data for the wt2 strain (AID 169);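 note: 0% = growth of vehicle-treated yeast cultures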; details: S. cerevisiae wt2 strain growth inhibition, stronger effect = higher value
Procedure, shortened: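 This strain belongs to a panel of yeast strains with defined genetic alterations in DNA damage repair or cell cycle control. Compounds are applied, and growth inhibition is measured against vehicle-treated cultures.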

[13] = NCI Yeast Anticancer Drug Screen. Data for the mlh1 strain (AID 171);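 note: 0% = growth of vehicle-treated control cultures of the same strain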; details: S. cerevisiae mlh1 strain growth inhibition, stronger effect = higher value
Procedure, shortened: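 Growth of the mutant yeast strain after compound exposure, expressed as inhibition relative to vehicle-only controls.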

[14] = NCI Yeast Anticancer Drug Screen. Data for the sgs1 strain (AID 173);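 note: 0% = growth of vehicle-only control cultures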; details: S. cerevisiae sgs1 mutant, stronger effect = higher value
Procedure, shortened: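 Growth of a yeast strain bearing a defined genetic alteration is measured after compound treatment. Inhibition is expressed relative to vehicle-only controls.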

[15] = NCI Yeast Anticancer Drug Screen. Data for the mlh1 rad18 strain (AID 175); details: S. cerevisiae mlh1 rad18 strain growth inhibition, stronger effect = higher value
Procedure, shortened: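 Read-out is yeast growth inhibition, calculated against vehicle-only controls. The compound was applied to a strain engineered with DNA damage repair alterations.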

[16] = NCI Yeast Anticancer Drug Screen. Data for the rad18 strain (AID 177); details: S. cerevisiae rad18 mutant growth inhibition, stronger effect = higher value
Procedure, shortened: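 Growth of the mutant yeast strain after compound exposure, normalised to vehicle-only cultures.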

[17] = at 5.0 µM (retest, dose inferred, filed as 0.5)
[18] = at 50.0 µM (retest, dose inferred, filed as 5.0)

Measured: growth inhibition

CC(C)NCCCNc1c2ccccc2nc2cccc([N+](=O)[O-])c12
active: [1]; at 1.2 µM 93% | [1]; at 3.7 µM 96% | [1]; at 11.0 µM 97% | [1]; at 33.0 µM 97% | [1]; at 100.0 µM 97% | [2]; at 11.0 µM 88% | [2]; at 33.0 µM 96% | [2]; at 100.0 µM 97% | [3]; at 1.2 µM 86% | [3]; at 3.7 µM 93% | [3]; at 11.0 µM 95% | [3]; at 33.0 µM 96% | [3]; at 100.0 µM 97% | [4]; at 33.0 µM 92% | [4]; at 100.0 µM 96% | [5]; at 1.2 µM 90% | [5]; at 3.7 µM 93% | [5]; [17] 95% | [5]; at 11.0 µM 95% | [5]; at 33.0 µM 96% | [5]; [18] 99% | [5]; at 50.0 µM 83.3% | [5]; at 100.0 µM 97% | [6]; at 1.2 µM 94% | [6]; at 3.7 µM 97% | [6]; [17] 93% | [6]; at 11.0 µM 97% | [6]; at 33.0 µM 98% | [6]; [18] 98% | [6]; at 50.0 µM 86.5% | [6]; at 100.0 µM 98% | [7]; at 1.2 µM 98% | [7]; at 3.7 µM 98% | [7]; at 11.0 µM 97% | [7]; at 33.0 µM 99% | [7]; at 100.0 µM 99% | [8]; [17] 94% | [8]; [18] 98% | [8]; at 50.0 µM 80.8% | [9]; at 3.7 µM 88% | [9]; at 11.0 µM 96% | [9]; at 33.0 µM 97% | [9]; at 100.0 µM 98% | [10]; [17] 98% | [10]; [18] 99% | [10]; at 50.0 µM 85.7% | [11]; at 11.0 µM 90% | [11]; at 33.0 µM 96% | [11]; [18] 99% | [11]; at 100.0 µM 96% | [12]; at 3.7 µM 74% | [12]; at 11.0 µM 94% | [12]; at 33.0 µM 97% | [12]; at 100.0 µM 97% | [13]; at 3.7 µM 75% | [13]; at 11.0 µM 91% | [13]; at 33.0 µM 95% | [13]; at 100.0 µM 96% | [14]; at 1.2 µM 92% | [14]; at 3.7 µM 94% | [14]; at 11.0 µM 96% | [14]; at 33.0 µM 97% | [14]; at 100.0 µM 98% | [15]; [17] 97% | [15]; [18] 99% | [15]; at 50.0 µM 77% | [16]; at 1.2 µM 97% | [16]; at 3.7 µM 96% | [16]; at 11.0 µM 97% | [16]; at 33.0 µM 97% | [16]; at 100.0 µM 97%
inactive: [2]; at 1.2 µM 13% | [2]; at 3.7 µM 57% | [4]; at 1.2 µM -1% | [4]; at 3.7 µM 38% | [4]; at 11.0 µM 58% | [9]; at 1.2 µM 35% | [11]; at 1.2 µM -11% | [11]; at 3.7 µM 53% | [11]; [17] -4% | [11]; at 50.0 µM 66.8% | [12]; at 1.2 µM 28% | [13]; at 1.2 µM 28%

O=C1CC(C(O)(C(F)(F)F)C(F)(F)Cl)CCC1C(O)(C(F)(F)F)C(F)(F)Cl (stereo unspecified)
inactive: [1]; at 1.2 µM 54% | [1]; at 3.7 µM 46% | [2]; at 1.2 µM 32% | [2]; at 3.7 µM 44% | [2]; at 11.0 µM 68% | [3]; at 1.2 µM 12% | [3]; at 3.7 µM 24% | [3]; at 11.0 µM 38% | [3]; at 33.0 µM 46% | [3]; at 100.0 µM 41% | [4]; at 1.2 µM 60% | [4]; at 3.7 µM 65% | [5]; at 1.2 µM 45% | [5]; at 3.7 µM 33% | [5]; [17] 29% | [5]; at 11.0 µM 57% | [6]; at 1.2 µM 67% | [6]; at 3.7 µM 56% | [6]; [17] 35% | [7]; at 1.2 µM 66% | [7]; at 3.7 µM 50% | [8]; [17] 49% | [10]; [17] 44% | [11]; at 1.2 µM 60% | [11]; at 3.7 µM 45% | [11]; [17] 2% | [12]; at 1.2 µM 51% | [12]; at 3.7 µM 55% | [13]; at 1.2 µM 52% | [13]; at 3.7 µM 46% | [13]; at 11.0 µM 67% | [14]; at 1.2 µM 61% | [14]; at 3.7 µM 62% | [15]; [17] 42% | [16]; at 1.2 µM 42% | [16]; at 3.7 µM 45%
active: [1]; at 11.0 µM 72% | [1]; at 33.0 µM 93% | [1]; at 100.0 µM 97% | [2]; at 33.0 µM 91% | [2]; at 100.0 µM 97% | [4]; at 11.0 µM 87% | [4]; at 33.0 µM 94% | [4]; at 100.0 µM 97% | [5]; at 33.0 µM 91% | [5]; [18] 96% | [5]; at 50.0 µM 99.1% | [5]; at 100.0 µM 97% | [6]; at 11.0 µM 84% | [6]; at 33.0 µM 96% | [6]; [18] 96% | [6]; at 50.0 µM 99.5% | [6]; at 100.0 µM 98% | [7]; at 11.0 µM 85% | [7]; at 33.0 µM 97% | [7]; at 100.0 µM 99% | [8]; [18] 96% | [8]; at 50.0 µM 99.5% | [9]; at 1.2 µM 75% | [9]; at 3.7 µM 77% | [9]; at 11.0 µM 89% | [9]; at 33.0 µM 95% | [9]; at 100.0 µM 95% | [10]; [18] 96% | [10]; at 50.0 µM 99.2% | [11]; at 11.0 µM 76% | [11]; at 33.0 µM 95% | [11]; [18] 97% | [11]; at 50.0 µM 99.4% | [11]; at 100.0 µM 97% | [12]; at 11.0 µM 84% | [12]; at 33.0 µM 93% | [12]; at 100.0 µM 98% | [13]; at 33.0 µM 92% | [13]; at 100.0 µM 98% | [14]; at 11.0 µM 80% | [14]; at 33.0 µM 96% | [14]; at 100.0 µM 98% | [15]; [18] 97% | [15]; at 50.0 µM 99% | [16]; at 11.0 µM 76% | [16]; at 33.0 µM 94% | [16]; at 100.0 µM 97%
